From PubChem
MsrA act: activates bovine MsrA enzyme | purified bovine MsrA, absorbance read-out | activation, % at 10.6 µM | actives 0.3% (n = 360,000); in the data active means activation above about 7.5%;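 further: 0% = vehicle and 100% = reference activator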
MsrA inhibitor: inhibitors of bovine MsrA. actives 0.75% (n = 360,000). inhibition, % at 15.5 µM. purified bovine MsrA, absorbance read-out; in the data active means inhibition above about 4.5%;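 further: 0% = vehicle wells with enzyme and 100% = reference inhibitor wells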
EBNA-1 inh: blocks EBNA-1 binding to DNA | EBNA-1 DNA binding, fluorescence polarization | inhibition, % at 14.8 µM | actives 0.34% (n = 300,000); in the data active means inhibition above about 28%
PP1 counter: counter-screen for PP5 inhibitors: inhibitors of human PP1-alpha | P62136 | purified PP1alpha, OMFP fluorescence | inhibition, % at 6.7 µM | actives 0.9% (n = 320,000);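 active means inhibition above the mean inhibition of all tested compounds plus 3 SD, computed separately for each screening campaign, cut at about 15% in these data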
ZTA DNA inh: blocks Epstein-Barr virus ZTA, an EBNA-1 counter-screen | ZTA-DNA binding, fluorescence polarization | inhibition, % at 11 µM | actives 0.15% (n = 320,000); in the data active means inhibition above about 33%
Target sequence (P03206 whole entry, looked up): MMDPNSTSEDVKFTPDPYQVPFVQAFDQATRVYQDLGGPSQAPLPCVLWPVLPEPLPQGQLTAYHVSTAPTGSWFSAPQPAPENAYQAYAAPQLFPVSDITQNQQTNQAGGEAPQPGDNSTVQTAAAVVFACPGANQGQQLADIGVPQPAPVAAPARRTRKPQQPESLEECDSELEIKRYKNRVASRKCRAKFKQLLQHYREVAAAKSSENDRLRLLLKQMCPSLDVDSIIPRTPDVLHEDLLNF
PP5 primary: PP5 (human) phosphatase inhibition. purified PP5c, OMFP substrate fluorescence. inhibition, % at 6.7 µM. actives 0.18% (n = 320,000). AID 1987;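 active means inhibition above the campaign's mean inhibition across all tested compounds plus 3 SD, cut at about 9.5% in these data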;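 further: 0% = DMSO only and 100% = 100 µM cantharidin control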
Target sequence (P53041 whole entry, looked up): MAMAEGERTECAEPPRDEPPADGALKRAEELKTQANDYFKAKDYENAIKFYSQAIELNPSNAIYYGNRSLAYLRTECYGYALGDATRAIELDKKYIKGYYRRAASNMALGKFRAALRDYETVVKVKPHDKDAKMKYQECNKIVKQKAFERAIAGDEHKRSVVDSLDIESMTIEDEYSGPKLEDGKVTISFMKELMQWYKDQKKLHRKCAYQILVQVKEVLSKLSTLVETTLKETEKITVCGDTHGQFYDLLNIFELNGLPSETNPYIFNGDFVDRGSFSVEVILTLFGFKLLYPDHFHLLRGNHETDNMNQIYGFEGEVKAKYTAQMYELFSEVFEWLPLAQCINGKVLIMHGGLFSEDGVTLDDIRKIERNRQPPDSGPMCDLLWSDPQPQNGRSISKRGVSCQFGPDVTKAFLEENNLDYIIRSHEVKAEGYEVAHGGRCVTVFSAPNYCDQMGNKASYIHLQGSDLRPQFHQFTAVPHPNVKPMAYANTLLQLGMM
PP1 inh confirm: confirmation of human PP1 phosphatase inhibitors; shares compounds with PP1 counter; purified PP1alpha, OMFP substrate fluorescence; inhibition, % at 6.7 µM; actives 52% (n = 1,900); AID 2358;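 active means mean PP1 inhibition above a set limit taken from the earlier primary screen, cut at about 15% in these data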
PP5 counter: inhibits human PP5 phosphatase in PP1 counter-screen; shares compounds with PP1 counter; inhibition, % at 6.7 µM; actives 4% (n = 1,900); purified PP5c, OMFP fluorescence;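 active means mean PP5 inhibition over triplicate wells above about 9.5% taken from the earlier PP1 screen, limit read from the data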
Numbers without * were called inactive; . = no result shown. In the library only some 2.3% were active in any assay of this set; here they are far more common.

SMILES | MsrA act | MsrA inhibitor | EBNA-1 inh | PP1 counter | ZTA DNA inh | PP5 primary | PP1 inh confirm | PP5 counter
c1ccc(-c2cc(-c3nnc4n3N=C(c3ccc5ccccc5c3)CS4)[nH]n2)cc1 | -0.1 | 3.2 | -1.6 | 30.5* | 10.2 | 4.5 | 22.5* | -2.3
COc1cccc(-c2nc(CS(=O)(=O)CC(=O)Nc3c(C)cccc3C)c(C)o2)c1 | -5.7 | -1.4 | 1.5 | -1.7 | 1.1 | 2.4 | . | .
O=C(CCC(=O)Nc1cccc(C(F)(F)F)c1)NCC1CCCO1 (stereo unspecified) | -3.2 | -0.8 | -3.5 | -3.8 | 4.8 | -0.3 | . | .
COC(=O)CCC(=O)OC1(C)C(=O)C=C2C=C(C3CC3)N(c3ccc(CO)cc3)C=C2C1=O (stereo unspecified) | . | . | -0.7 | 19.0* | 14.1 | 6.9 | 19.8* | 9.9*
O=C1Nc2cc(C(=O)N3CCN(c4ccccc4F)CC3)ccc2NC1CSCc1ccccc1F (stereo unspecified) | . | . | -5.8 | 18.5* | 3.7 | 1.3 | 32.5* | 1.0
CC(C)C[C@H](NC(=O)c1nc[nH]c1C(=O)NC(c1ccccc1)c1ccccc1)C(=O)OCc1ccccc1 | -0.8 | 0.5 | 10.4 | 19.0* | 0.5 | 1.8 | 11.0 | 3.2
COc1ccc(CN2C(=O)c3cccnc3C2Nc2cc(Cl)ccc2OC)cc1 (stereo unspecified) | -4.6 | -0.5 | -3.8 | 27.0* | -12.2 | 8.0 | 26.0* | -1.6
Nc1nc(-c2ccccn2)nc(N)c1Cc1ccccc1F | -3.8 | 0.3 | 4.3 | 14.0 | -4.4 | 4.3 | . | .
C/C(=N\N=C(/N)c1nonc1N)c1ccc2c(c1)OCO2 | -4.4 | 1.9 | -7.6 | -2.6 | -9.7 | 1.2 | . | .
O=c1c2ccccc2c(C=Nc2cccc(S(=O)(=O)NC3=NCCCCC3)c2)c(O)n1Cc1ccccc1 | -4.4 | 0.1 | 12.7 | 19.1* | -9.0 | -1.2 | 6.9 | -2.2
Cc1cc2oc3ccc(NCCCn4ccnc4)cc3c(=O)c2cc1C | -1.5 | -1.2 | 2.4 | 24.8* | 28.2 | 2.0 | 5.3 | -1.8
COc1ccc(OCC(O)CN2CCNCC2)cc1 (stereo unspecified) | -1.0 | -0.2 | . | . | . | . | . | .
CCCCOc1cccc(NC(=O)CSc2nncn2C)c1 | -4.4 | -0.2 | -3.1 | 0.9 | 5.9 | 1.8 | . | .
O=C(Nc1nc(-c2ccccn2)cs1)c1cccc(S(=O)(=O)N2CCOCC2)c1 | -1.5 | -0.1 | . | 29.9* | -4.7 | 6.1 | 31.8* | 9.4
O=C1OC(=O)C2C3CCC(O3)C12 (stereo unspecified) | . | . | 5.6 | 74.9* | 11.1 | 66.7* | 46.2* | 51.0*
c1ccc(COc2ccc(-c3cc4nc(NCCN5CCOCC5)ccn4n3)cc2)cc1 | -1.3 | 0.4 | . | . | . | . | . | .
COc1ccc2nc3cc(Cl)ccc3c(Nc3cc(C(C)C)c(O)cc3C)c2c1 | -1.3 | 1.7 | -10.9 | 28.6* | -15.7 | 3.9 | 7.6 | -1.4
COC(=O)c1ccc(NC(=O)CCCN2C(=O)NC(C)(C)C2=O)cc1 | -5.6 | 0.7 | . | . | . | . | . | .
Cc1cc(C(F)(F)F)c2c(n1)sc1c(O)cc(=O)[nH]c12 | -5.7 | 1.1 | -3.6 | -3.2 | 1.8 | 0.8 | . | .
COC(=O)c1ccc(CNC(=O)c2ccc(COc3ccccc3)cc2)cc1 | -2.4 | -0.8 | 6.7 | 26.1* | 12.3 | 0.3 | 23.8* | -2.5
CCOc1ccccc1C(=O)Nc1ccc(-n2nncc2C(C)(C)C)cc1 | -1.0 | 0.7 | 1.7 | -0.6 | -27.1 | -0.6 | . | .
COc1ccc(N(C(=O)c2snc(C(N)=O)c2N)C(C(=O)NC2CCCC2)c2cccs2)cc1OC (stereo unspecified) | 0.9 | 1.1 | -9.5 | 17.8* | -14.2 | 2.1 | 29.4* | 0.7
O=C(Nc1nc(-c2ccccn2)cs1)c1ccc(S(=O)(=O)N2CCCCC2)cc1 | . | . | -6.5 | 29.4* | -3.1 | 4.3 | 26.8* | -1.3
O=C(O)CCCN1C(=O)/C(=C\c2ccccc2OCc2ccccc2)SC1=S | -2.5 | -0.5 | -3.9 | 18.5* | 2.2 | 4.0 | 12.8 | -2.3
COc1cccc(/C=N/NC(=O)c2cnccn2)c1 | -7.7 | -0.3 | 6.2 | -6.4 | 5.3 | -0.6 | . | .
SMILES | MsrA act | MsrA inhibitor | EBNA-1 inh | PP1 counter | ZTA DNA inh | PP5 primary | PP1 inh confirm | PP5 counter
Nc1nnnn1/N=C/c1ccc(O)cc1 | -2.8 | 3.0 | -5.0 | 3.5 | -13.8 | 0.9 | . | .
O=C(/C=C/c1ccco1)NC(=S)Nc1ccccc1 | -4.0 | 3.7 | -9.1 | 0.6 | -2.0 | 3.8 | . | .
C#CCOCCOCCOCCNc1nc(N2CCN(C(=O)CCCCCCCCCCNC(=O)Cn3cc(C[C@@H](C)O)nn3)CC2)nc(N2CCN(C(=O)CCCCCCCCCCNC(=O)[C@H](CCCCN)n3cc(C[C@@H](C)CC)nn3)CC2)n1 | 1.3 | . | -4.0 | 37.6* | 7.3 | 4.8 | 30.6* | 1.1
O=C(Cc1cccc2ccccc12)N/N=C/c1ccc2cccc(O)c2n1 | -2.0 | 2.1 | 0.1 | 24.6* | 3.3 | 1.7 | 21.0* | 0.4
Cc1ccc(C(C)C)c(OCc2ccc(C(=O)N/N=C/c3cccc(O)c3O)cc2)c1 | -7.4 | 1.3 | 3.0 | 23.2* | 21.3 | 1.8 | 17.7* | -0.4
O=[N+]([O-])c1ccc2nc(C(O)C(O)c3nc4ccc([N+](=O)[O-])cc4[nH]3)[nH]c2c1 (stereo unspecified) | -3.6 | 2.4 | -15.8 | 1.3 | -3.2 | 0.6 | . | .
CCOC(=O)N1CCC(N(CCN(C)C)C(=S)Nc2ccc(Oc3ccccc3)cc2)CC1 | -9.4 | -1.2 | 2.9 | -1.4 | -4.5 | 4.8 | . | .
COc1ccccc1S(=O)(=O)N(C)C[C@H]1Oc2cc(Br)ccc2S(=O)(=O)N([C@@H](C)CO)C[C@H]1C | -2.5 | 0.2 | . | . | . | . | . | .
CCCCn1c(=O)[nH]c(=O)c2c1nc(-c1ccccc1F)n2Cc1ccccc1OC | 5.7 | 0.3 | 1.3 | 2.7 | -3.7 | 1.4 | . | .
Cc1ccc(S(=O)(=O)N2CCOCC2)cc1C(=O)Nc1nc(-c2ccccn2)cs1 | 0.1 | -0.1 | . | . | . | . | . | .
Cc1cc(-c2csc(NC(=O)c3ccc(=O)[nH]c3)n2)c(C)n1Cc1ccccc1 | -4.5 | 0.7 | -4.5 | 27.5* | 7.3 | -0.7 | 14.3 | -1.7
COC(=O)c1ccc(C2/C(=C(\O)c3ccc(OC)c(C)c3)C(=O)C(=O)N2c2cc(C)on2)cc1 (stereo unspecified) | -13.0 | 1.8 | -5.6 | 19.2* | -0.1 | 2.2 | 15.9* | -5.5
Cc1cc(=O)[nH]c(N/N=C/c2cccs2)n1 | -3.1 | 0.5 | -1.2 | -0.1 | 1.6 | 1.5 | . | .
COc1ccc(C2/C(=C(\O)c3ccc4c(c3)OCCO4)C(=O)C(=O)N2c2nc(C)c(C(C)=O)s2)cc1 (stereo unspecified) | -7.8 | 2.9 | -8.2 | 18.8* | -6.8 | 1.9 | 11.0 | -5.7
O=C(CNS(=O)(=O)c1ccc(F)cc1)N1CCCC1 | -5.5 | -0.4 | 2.9 | -4.0 | -0.6 | -1.4 | . | .
NC(=O)CC(NC(=O)Cc1cccc2ccccc12)c1ccc(NCCOc2ccccc2)c([N+](=O)[O-])c1 (stereo unspecified) | -7.8 | 1.0 | 4.7 | 23.1* | -12.2 | -2.7 | 27.3* | -3.7
Cc1ccc(CNC(=O)N2CCN(S(=O)(=O)c3ccccc3)CC2)cc1 | -1.2 | 0.2 | -9.5 | -1.5 | 5.2 | 0.9 | . | .
